Screening results from PubChem BioAssay.
GLP1R ag: agonists of human GLP-1 receptor | Potency, µM (highest dose often 45.6 µM), most hits filed as activators | AID 624172 | 0.007% of 380,000 active | P43220 | HEK293 GLP-1R CRE-luciferase, luminescence, 4-6 h; cells express a hypersensitive GLP-1R form
Target sequence (P43220 whole entry, looked up): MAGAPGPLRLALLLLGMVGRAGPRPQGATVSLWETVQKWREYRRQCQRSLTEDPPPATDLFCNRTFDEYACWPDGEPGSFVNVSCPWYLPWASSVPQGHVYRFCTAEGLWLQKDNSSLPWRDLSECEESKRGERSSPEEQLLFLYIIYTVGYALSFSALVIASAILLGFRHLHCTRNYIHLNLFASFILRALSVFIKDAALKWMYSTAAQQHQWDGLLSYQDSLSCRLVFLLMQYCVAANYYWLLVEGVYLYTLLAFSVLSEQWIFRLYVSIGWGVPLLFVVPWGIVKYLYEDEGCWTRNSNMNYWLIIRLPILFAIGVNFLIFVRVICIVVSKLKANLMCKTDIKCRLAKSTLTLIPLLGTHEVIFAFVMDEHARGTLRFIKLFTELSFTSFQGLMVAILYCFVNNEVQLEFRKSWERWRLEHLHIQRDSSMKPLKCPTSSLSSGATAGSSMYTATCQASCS
HEK293 tox: cytotoxic in the GLP-1 receptor inverse agonist counter-screen; HEK293 cAMP-luciferase reporter cells, luminescence, 24 h; Potency, µM (titrated, usually from 38.3 µM), usual class: inhibitors; 0.13% of 410,000 active; AID 624418;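 further: loss of luciferase light is scored as toxicity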
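Cells in DMEM/10% Nu serum/1% pen-strep, 1536-well format. Pre-incubated 12 h, dosed with 23 nL compound, incubated a further 24 h. Luciferase detection, 12 min at room temp, luminescence.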
GLP1R inv ag: GLP-1 receptor (human) inverse agonism. HEK293 GLP-1R CRE-luciferase, luminescence, 24 h; GLP-1R form is constitutively active. P43220. Potency, µM (titrated, usually from 38.3 µM), usual class: inhibitors. AID 624417. 1.6% of 410,000 active; further: nearly all actives have a fitted effect of over 55% in size
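Constitutively active GLP-1R drives a cAMP-responsive luciferase in stably transfected HEK293 cells; test compounds are added after overnight (12 h) attachment and left 24 hr, and signal loss in luminescence marks inhibition.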
A number is an active result; i = inactive; ? = inconclusive; nt = not tested or not shown. An excerpt weighted towards active compounds, which were near 1.7% of everything screened. The call rests on the fitted dose curve; in most records, active means well fitted curve in the direction sought with a large enough effect; inconclusive means small, poorly fitted or top-dose-only effect, or another doubt; inactive means no such curve, though single readings can be large; an effect the other way counts as inactive or inconclusive.

SMILES	GLP1R ag	HEK293 tox	GLP1R inv ag
CCCN(C(=O)c1cc2c(=O)n(CC)c3ccccc3c2s1)c1ccccc1F	i	i	i
CC1(C)OCC(CNC(=O)c2[nH]c(C(F)(F)F)nc2-c2ccccc2)O1 (stereo not drawn)	i	i	i
O=C(O/N=C1/CCCc2occc21)c1ccc(Cl)cc1Cl	i	i	i
CCOc1ccc2oc(C(=O)NC3CC(C)(C)NC(C)(C)C3)c(C)c2c1	i	i	10µM
COc1ccc(CN2C[C@@H](CO)O[C@@H](n3cnc4c(NCc5ccco5)ncnc43)C2)cc1	i	i	i
O=C(Nc1ccccc1)Nc1ccc(-n2ccc(C(F)(F)F)n2)cc1	i	i	7.1µM
Cn1c(SCC(=O)NCCc2ccccc2)ncc(C(=O)Nc2ccccc2)c1=O	i	i	i
Nc1nccnc1C(=O)OCC(=O)NC1CCCc2ccccc21 (stereo not drawn)	i	i	i
CC(C)OC(=O)c1ccc(NC(=O)c2cccc(-n3cnnn3)c2)cc1	i	i	7.1µM
O=S(=O)(c1ccc(SCCOc2ccc(F)cc2)nc1)N1CCCC1	i	i	i
Cc1ccccc1Oc1cc(-n2ncc(Cl)c(Cl)c2=O)ncn1	i	3.16µM	?
COc1ccc(NC(=O)CC2C(=O)N(c3ccc(OC)cc3)C(=O)N2CCC2=CCCCC2)cc1 (stereo not drawn)	nt	i	i
Cc1ccc(OCC(=O)N(c2ccc(C)cc2)S(=O)(=O)c2ccc(Cl)cc2)cc1	nt	i	i
CN1CCC(N(C)S(=O)(=O)c2ccc(NC(=O)COc3cccc(Cl)c3)cc2)CC1	i	i	2.82µM
CCCC(=O)N1c2ncnn2C2(CCCCC2)[C@@H]2CCCC[C@@H]21	nt	i	i
CCN(C(=O)c1ccc2c(c1)N(Cc1cccc(Cl)c1)C(=O)c1ccccc1S2=O)c1ccccc1 (stereo not drawn)	nt	i	10µM
O=C(CN1C(=O)c2ccccc2S1(=O)=O)c1ccc(F)cc1	i	i	2.24µM
CC(C)=CCC/C(C)=C/CNC(=O)C[C@H]1C[C@H](C(=O)N2CCCCC2)[C@@]2(C)c3[nH]c4ccc(Cl)cc4c3CCN2C1=O	i	i	i
CN(Cc1ccccc1)C(=O)c1cc2ccccc2o1	i	i	i
N#CC(=C1NC(=O)c2ccccc21)c1nc2ccccc2n1CCO	i	i	10µM
COc1ccccc1C(=O)N/N=C/c1ccc2c(c1)OCO2	i	i	i
CCOC(=O)c1cnc2cc(-c3ccc(OCC)cc3)nn2c1-c1ccccc1	nt	i	i
C[C@H](NC(=O)N1CCn2c1nc1ccccc12)C(=O)NCc1ccc(F)cc1	i	i	?
CCC1(CC)NC(=O)N(CC(=O)N2N=C(c3ccc(Cl)cc3)CC2c2ccco2)C1=O (stereo not drawn)	i	i	?
CCOc1ccc(NC(=O)CN2C(=O)CC(C)Sc3ccccc32)cc1 (stereo not drawn)	i	i	i
SMILES	GLP1R ag	HEK293 tox	GLP1R inv ag
COc1ccc(C(=O)CCC(=O)N2CCN(c3ccccc3)CC2)cc1	i	i	i
Cc1cc(C)c(C)c(S(=O)(=O)N2CCC(C(=O)N3CCCC3)CC2)c1C	i	i	i
COc1ccccc1NC(=O)C1(c2ccccc2)CCCC1	i	i	4µM
O=C1NN(c2ccccc2)C(=O)/C1=C\c1ccccc1	i	i	?
CC(NC(=O)c1cc(COc2ccc3ncccc3c2)on1)c1ccc(F)cc1 (stereo not drawn)	i	i	1.8µM
COc1cc(C)c(C(C)C)cc1S(=O)(=O)NC1CC(C)(C)NC(C)(C)C1	i	i	?
Cc1cccc(C(=O)N2CCc3cc(CNC(=O)COc4ccc(Cl)cc4)ccc32)c1	nt	i	i
CCCC(O)(c1ccc(Cl)cc1)C(CN1CCOCC1)c1ccc(Cl)cc1 (stereo not drawn)	i	i	?
CCOc1cc(S(=O)(=O)NC2CC(C)(C)NC(C)(C)C2)ccc1Cl	i	i	11µM
COc1ccc(/C=C2\OC(=O)c3c(OC)cccc32)cc1OC	5µM	i	i
Cc1ccc(CSC2=NC(C)(C)Nc3ccccc32)c(C)c1	nt	i	10µM
COc1ccccc1NC(=S)NC(NC(=O)c1ccco1)C(Cl)(Cl)Cl (stereo not drawn)	i	i	?
CN1CCN(c2nc(-c3ccccc3)c3cc(Cl)ccc3n2)CC1	i	i	i
COc1ccccc1OCCOc1ccc(C(=O)c2ccccc2)cc1	i	i	8.9µM
C[C@H](c1ccccc1)N1C[C@@H](COCc2ccccc2)Oc2cc(N3CC[C@@H](O)C3)ccc2S1(=O)=O	i	i	?
CCOC(=O)C1(C)CCN1C(=O)c1cccs1 (stereo not drawn)	i	i	i
O=C(Cc1coc2ccc3ccccc3c12)NCc1ccccc1	i	i	?
O=C(CSc1nc2ccccc2c(=O)n1CC1CCCCC1)N1CCOCC1	i	i	i
O=C(c1cccc(Br)c1)c1cn(-c2ccccc2)nc1C(=O)c1ccccc1	i	i	3.5µM
CN(Cc1cnn(-c2ccccc2)c1)C(=O)c1cccc(S(=O)(=O)N(C)c2ccccc2)c1	i	i	10µM
CC(C)(C)c1ccc(CSC2=Nc3ccccc3C3=NC(CC(=O)NCc4cccs4)C(=O)N23)cc1 (stereo not drawn)	nt	i	10µM
C/C(=N\NC(=S)NC1CCCCC1)c1ccc(O)cc1	i	?	?
CCOC(=O)c1cc(C(=O)OCC)c(=O)[nH]c1N1CCCC1	i	i	i
O=C(O)c1ccc(NCc2cccnc2)c([N+](=O)[O-])c1	i	i	i
CCN1C=C(Cc2ccc(OC)cc2)C2=C(C1)C(c1ccc(OC)cc1)C(C#N)=C(N)O2 (stereo not drawn)	i	i	6.3µM
SMILES	GLP1R ag	HEK293 tox	GLP1R inv ag
O=C(O)c1ccc(/C=C2/SC(=S)N(Cc3ccccc3)C2=O)cc1	i	i	i
CCOc1ccc2nc(SCC(=O)N3c4ccccc4Sc4ccccc43)sc2c1	i	i	i
Cc1cccc(-c2cc3nc(C)cc(NCCCN(C)C)n3n2)c1	i	i	i
O=C(CSc1nc(-c2ccc(Cl)cc2)cs1)Nc1cccc([N+](=O)[O-])c1	i	i	10µM
CCOc1ccc(NCc2nnc(SCc3ccc(Cl)cc3)n2-c2ccccc2)cc1	i	i	10µM
COc1ccc(NC(=O)C2CCN(c3cc(C)nc(-c4ccccc4)n3)CC2)cc1	i	?	?
O=C(CNC1CCCCC1)Nc1cccc([N+](=O)[O-])c1	i	i	i
COc1cc2ccccc2cc1C(=O)N/N=C/c1ccc2c(c1)OCO2	i	?	6.31µM
Cc1cccc(OCCSc2nc3ccc(NC(=O)c4cccs4)cc3s2)c1	nt	i	?
COc1ccc2oc(C(=O)OCC(=O)N3CCCC(C)C3)c(C)c2c1 (stereo not drawn)	i	i	?
C=C1C(=O)N(C)CCC1C(CC)C(=O)OC (stereo not drawn)	i	i	i
O=C(CSc1nnnn1-c1cccc(O)c1)NC1CC1	i	i	?
